Compound activity (PubChem)
Compounds with a hit are over-represented: about 5.7% of the library has one in this group of screens.
hgDAF-12 ag – H. glycines DAF-12 receptor agonists, primary screen, cell-based, luminescence, HEK293, GAL4 fusion, UAS-luciferase. Nuclear hormone receptor DAF-12 (Heterodera glycines), GAL4 fusion. HEK293 GAL4-hgDAF12 UAS-luciferase reporter, agonist luminescence; normalized to butyrate control. activation, % at 6.8 µM. 370,000 compounds, 1.8% hits;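 active = activation above a cutoff set at the mean of all screened compounds plus 3 SD, cut at about 10% in these data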;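 also: 0% = DMSO wells and 100% = sodium butyrate wells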
hcDAF-12 act – H. contortus DAF-12 nuclear receptor activators, primary screen, cell-based, luminescence, HEK293, lit1-tk-luc reporter; activation, % at 6.8 µM; AID 652067, 2013; 370,000 compounds, 1.4% hits; HEK293 hcDAF-12 lit1-tk-luc reporter; 0% DMSO, 100% Δ7-dafachronic acid;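 active = activation above the mean of all tested compounds plus 3 SD, cut at about 5.5% in these data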;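 also: 100% = response to 3 µM Δ7-dafachronic acid high control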
DAX1 inh-1 – DAX1 (NR0B1) inhibitors, primary screen, cell-based, HEK293, Gal4-DAX1, luciferase luminescence; Nuclear receptor subfamily 0 group B member 1 (Homo sapiens), P51843; HEK293 Gal4-DAX1 luciferase reporter; inhibition, % at 6.75 µM; 340,000 compounds, 0.99% hits;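 active = inhibition above the mean over all tested compounds plus 3 SD, cut at about 4.2% in these data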;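 also: 0% = DAX1-transfected cells with DMSO and 100% = empty-vector control cells with DMSO; inhibition shows as a rise in luminescence from relieved DAX1 repression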
Target sequence (P51843 207-470 limits assumed): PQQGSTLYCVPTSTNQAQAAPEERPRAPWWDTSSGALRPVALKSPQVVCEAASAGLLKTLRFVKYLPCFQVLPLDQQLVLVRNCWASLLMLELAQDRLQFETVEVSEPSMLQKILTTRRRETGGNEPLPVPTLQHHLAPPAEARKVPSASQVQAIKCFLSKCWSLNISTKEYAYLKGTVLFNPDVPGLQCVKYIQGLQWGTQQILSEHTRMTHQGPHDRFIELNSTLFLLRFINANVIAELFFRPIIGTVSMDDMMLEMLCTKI
DAX1 inh-2 – DAX1 (NR0B1) inhibitors on StAR promoter, primary screen, cell-based, luminescence, SF-1 (NR5A1), full-length DAX-1. HEK293T StAR-luciferase reporter, SF-1/DAX-1 repression relief. inhibition, % at 6.8 µM. 370,000 compounds, 1.1% hits. AID 652010, 2013;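 active = inhibition above the mean over all tested compounds plus 3 SD, cut at about 3.6% in these data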;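 also: 0% = DAX-1 cells with DMSO and 100% = cells lacking DAX-1 with DMSO; higher inhibition means more luminescence from relief of DAX-1 repression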
AHR activator – AHR activators, primary screen, cell-based, luminescence, luciferase reporter, human; Aryl hydrocarbon receptor (Homo sapiens), P35869; AHR-responsive luciferase reporter cells; activation, % at 5 µM; 320,000 compounds, 2.5% hits; AID 2796, 2010; in the data active = activation above about 47%;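 also: 0% = vehicle wells and 100% = reference agonist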
ssDAF12 agonist – S. stercoralis DAF-12 nuclear receptor activators, primary screen, cell-based, luminescence, HEK293, GRIP1 co-expression, lit1-tk-luc | HEK293 ssDAF-12/GRIP1 lit1-tk-luc reporter; % of 3 µM dafachronic acid response | AID 652126, 2013 | 370,000 compounds, 1% hits | activation, % at 6.8 µM;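 active = activation above the mean over all tested compounds plus 3 SD, cut at about 0.9% in these data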;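 also: 0% = DMSO-only wells and 100% = 3 µM delta7-dafachronic acid wells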
Numbers without * were called inactive; . = not tested or not shown.

SMILES	hgDAF-12 ag	hcDAF-12 act	DAX1 inh-1	DAX1 inh-2	AHR activator	ssDAF12 agonist
CCN(C(=O)COC(=O)c1ccc2c(=O)n3c(nc2c1)CCC3)C1CCS(=O)(=O)C1 (configuration not stated)	1	1	0	0	-2	-1
Cn1c(/C=C/c2ccc(Cl)cc2)nc2ccccc2c1=O	7	2	0	0	49*	-1
COc1ccc(N2CCN(C3CCCN(S(=O)(=O)c4ccccc4)C3)CC2)cc1 (configuration not stated)	-3	-1	0	-1	3	-1
COc1cccc(CCc2nnc(CCC(=O)N3CCCC3c3nccs3)o2)c1 (configuration not stated)	-2	-1	4.2*	0	1	-2
CC(=O)c1ccc(N=Nc2c(C)[nH]n(-c3ccccc3)c2=O)cc1	-2	2	0	0	54*	0.9*
COc1cc(OC)cc(C(=O)N[C@H](C(=O)NC2=NCCS2)C(C)C)c1	-1	-1	0	0	0	-1
O=S(=O)(c1ccc(F)cc1)N1CCN(c2ccccn2)CC1	1	3	0	0	11	1.6*
COC(=O)[C@H]1C[C@@]2(C)c3ccccc3N(C(=O)OC(C)(C)C)[C@H]2N1C(=O)OC(C)(C)C	0	-1	.	-1	.	0
CC(C)c1onc(C(=O)Nc2sc3c(c2C#N)CCC3)c1[N+](=O)[O-]	-2	1	2	0	7	-1
O=C(N/N=C/c1c[nH]c2ccccc12)c1ccn(Cc2ccc(Cl)cc2Cl)n1	-2	4	1	-1	50*	0
Cc1c(C(=O)NCc2ccco2)oc2c(F)cccc12	1	5.9*	1	0	46	0
COc1ccc2c(C)cc(SCC(=O)NC3CCCC3)nc2c1	-1	0	0	-2	17	-1
O=[N+]([O-])c1ccccc1N/N=C/c1cc2ccccc2nc1Cl	4	3	2	0	23	0
O=C(O)Cc1sc(Nc2ccc(Cl)cc2)nc1-c1cccs1	9	5.8*	.	2	.	0
Cc1ccccc1OCCC(=O)Nc1ccc2c(C)cc(=O)oc2c1	3	-2	1	0	-17	-1
Cn1ccnc1SCC(=O)c1ccc2ccccc2c1	13*	5	2	3	23	1
NC(=O)[C@@H]1CCCN1C(=O)c1cc(COc2ccc3c(c2)CCCC3)on1	7	1	0	4.5*	.	0
COC(=O)C1(C)COP(=O)(Nc2ccc(OC)cc2)OC1 (configuration not stated)	5	0	.	0	.	0
CCCCCCC12C(=Cc3cc(C)ccc31)c1ccccc1C(CC(=O)NCc1ccccc1)N2C(=O)OC (configuration not stated)	-1	1	.	0	.	-1
O=C(Nc1cccc(Cl)c1)OC1CCCCc2cccnc21 (configuration not stated)	0	-1	-1	0	-1	-1
COc1ccc(C)cc1S(=O)(=O)N1CCCC(C(=O)N2CCN(c3ccccc3F)CC2)C1 (configuration not stated)	-4	-3	-1	-4	10	-1
CCCC(=O)Nc1cccc(S(=O)(=O)N(C)c2ccccc2)c1	-4	-2	0	-1	7	-1
COc1ccc2nc(SC(C)C(=O)NC3CCCCC3)[nH]c2c1 (configuration not stated)	3	-2	0	-4	.	-2
CC1CCCCC1=NNC(=O)c1ccccc1 (configuration not stated)	10	2	5.9*	4.1*	.	0
COc1ccccc1NS(=O)(=O)c1cc(NC(=O)C2CCCO2)ccc1C (configuration not stated)	-2	-2	2	0	1	-1
SMILES	hgDAF-12 ag	hcDAF-12 act	DAX1 inh-1	DAX1 inh-2	AHR activator	ssDAF12 agonist
c1ccc(CCc2nc(-c3ccccn3)no2)cc1	9	2	2	4	-1	-1
CCCCC(=O)Nc1nc2ccc(C(=O)OC)cc2s1	11*	1	0	2	0	-1
C=C1C(=O)[C@]23C[C@H]1CC[C@H]2[C@]1(C)[C@@H](O)CC[C@@](C)(C(=O)O)[C@H]1C[C@@H]3O	-1	0	.	4.3*	.	0
O=C(N/N=C/c1ccncc1)c1sc2ccccc2c1Cl	2	2	0	3.9*	7	-2
COC(=O)N/N=C/c1cn(CCOc2ccc(OC)cc2)c2ccccc12	-2	1	-2	-1	22	-1
O=C(Cn1cc2c(n1)CCCC2)N1CCc2ccccc21	-4	1	4.5*	0	20	1
O=C(OCC(=O)N1CCCC1)c1c(Cl)cccc1Cl	0	-2	0	0	36	-1
COc1cc(NC(=O)c2ccc(Cl)cc2)c(OC)cc1NC(=O)CN1CCOCC1	-1	0	-1	0	48*	-1
C[C@]12CCC3c4ccc(OCC(=O)O)cc4CCC3C1CCC2=O (some centres not stated)	1	-1	0	0	2	-1
O=C(CCCn1nnnc1CN1CCOCC1)N1CCN(c2ccccc2F)CC1	-1	-1	1	-1	2	-1
Cc1cc(C)nc(NC(=NCCc2c[nH]c3ccccc23)NC(=O)Nc2ccc(Cl)c(Cl)c2)n1	0	-2	-1	0	6	-2
Cc1onc(-c2ccccc2)c1C(=O)OCC(=O)c1ccc[nH]1	-2	-1	-1	-1	.	-1
COc1ccccc1C(=O)NC(C)c1ccc(-n2ccnc2)cc1 (configuration not stated)	-2	-1	0	1	60*	-1
Cc1ccsc1/C=N/Nc1ncnc2nc[nH]c12	3	2	4.6*	3	21	-1
COC(=O)c1ccc2c(=O)n(CCCCCC(=O)NC3CCCCC3)c(=O)[nH]c2c1	2	5.8*	.	2	.	-1
COc1ccc(C(=O)Nc2ccc3[nH]ccc3c2)cc1OC	6	1	3	2	26	-1
CNC(=O)Nc1ccc2snnc2c1	3	0	1	0	23	-1
CSc1ccccc1C(=O)NC(C)c1ccc(-n2ccnc2)cc1 (configuration not stated)	-1	-1	1	-1	67*	-1
COc1ccc(C(=O)N/N=C/c2c[nH]c3ccccc23)cc1	4	3	3	0	56*	0
